In the supplement of paper PMC6555819:

Tested on: RARb homodimer (NR concentration 270 nM)
Assay: PBM binding z-score (relative to random genomic background probes); higher = stronger binding; sequences stand for … in GC…GCGATTGACAGCGTAGAATGAAGG
Outline: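 Binding z-scores were set against random background probes. The data came from custom Agilent 4×180K protein-binding microarrays carrying double-stranded probes with 34-nt variable regions, incubated 1 h with ligand-free nuclear receptor dimers. Partner-specific antibodies detected binding, and scanned fluorescence was regression-normalized.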

Sequence	PBM binding z-score
AGAATGAGGTTATTAAGATCCGGGAATTGCGGTC	0.644
ATCTCTAGGTAAGACTCACTTCAGTGAAGAACGC	-0.0357
ACTAGCAGGCCAAGGGTCACTCAAGATTAGTCCG	3.86
TCATATAGGTAAAGGTGAAGGTCGAACGATATGA	2.28
TCTCGGAGGACACGACAGGTCAGAGCTCGACATC	2.87
CCTACTGGGCCATTAGGTCATTGATATCAACGTT	2.8
GCGACTGGGGCATCAGCAGGTTACCATGACTTAA	0.92
ATCGACAGGTCGACGAGGTGAGTATACACCGTTT	0.949
TAATATAGGTAAACAGGTGAAAGTCCGTAAGTTA	0.737
CCGACTGGGGCAGAAACGTTACCATACCATCCGG	-0.276
CCTCGGAGGACAGAGGGTCAGAGCTGTCCGCTTT	2.47
TCTAGCAGGCCAGAGGGCCACTCAAGAGGTACGG	-0.0244
CGAACTAGGTCATTGACAGGACAGTGAATAGTAA	2.71
CGTCCAAGGTCATAGGAGCTCAGTGAAGACAGAT	3.58
TCTATTACTTGATTAGGGCAACCGAAACAGCGGA	0.543
ATATGTAGGTTAAGGGTCAGTCAGGTTGGTTCGC	3.81
AGTCAAAGTTCACTAGGTAACGTGAGATTCAGCT	3.59
GCTATTAATTGAAAGGGCAACCGAATGATTCTCG	1.96
CCTAGCAGGACAATCTGGGTCACTCAAGGCTTGA	2.13
ACTATTAGTTGAGACGAGGTCAACCGATAGGTTG	4.05

Sequence	PBM binding z-score
TCGAGTAGGTGACCAATGGGGCATTCAGCTTTCT	0.62
CGAACTAGGTCATTGACAGAACAGTGAATAGTAA	2.34
CCTTACGGGTCACTGACAGGTTATACCATTTGGA	3.56
ACTAGCAGGCCAAGTTTGCGTCACTCAAACAAAG	0.00722
TGTCTAAGTTCAAAGGTAACGTAAGTATCCACAC	2.69
CAAACTAGGTCACGAAAGGTCAAAGTCGAATGAC	5.65
TATACAGGGTCAAAGGCCAGGGTACGAATGTCGA	3.71
CAAGACAGGTGAGAAGGTAACTCAGCCTCGATTA	0.607
GTAGCAAGGTGAATAGGTCGTTGATGAGTAGGCG	1.48
CAGCCTAGGTCAGGGCCACTATAGGAGGAACGTT	2.67
CGAACTAGGTCAAGGACAGTGGATCTCCGCACGC	3.1
TCATTTAGGTAAACAGGTGAAAGTCCGTAAGTTA	1.09
CAAACTAGGTCACTGGAAGGTCAAAGTCCGCATG	5.21
TCATATAGGTATACAGGTGAAAGTCCGTAAGTTA	0.863
ATCTTTAGGTAAAAGTTCAGTGAATCCCGAGGAT	2.61
ACGAGTTGGTCAGCTGAGGTCACACACAATTCGG	4.17
TAGCCTAGGTCATCGGCCAGTATACCACGCGAAC	2.9
CCTCCTGGGCCATTCAGAGGTCATTGATCATATG	4.15
TAGCCTAGGTCATGCGGGCCATTATAGTGTCGGC	3.04
TAGTCTAGGTCATTCAGGGGCCAGTATAGAAAGC	3.57
